# Assay outcomes from PubChem.
# Sampled rows, rich in hits. Any-hit rate of the full collection: about 6.5%.
# LASV entry inh: inhibitors of Lassa virus binding or cell entry; Lassa virus pseudotype entry inhibition, cell reporter; Potency, µM (top dose mostly 37.9 µM), usual class: inhibitors; 300,000 tested, 1.2% active; calls by dose curve; tested in HEK293 cells; note: nearly all actives have a fitted effect of over 50% in size
# HCMV inh: blocks human cytomegalovirus replication; HFF cells, HCMV-luciferase reporter, 72 h; active compounds read low; activity change, negative = inhibition, % at 57.5 µM; 410,000 tested, 4.5% active; in the data active = activity change below about -60%; inconclusive = no clear call, values can overlap the other calls; inactive = above about -39%
#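 Cell-based, HFFs, 1000 cells/well, 16 h 37C; cpds in DMSO + HCMV-luc, MOI 1 PFU/cell; 72 h 37C; OneGlo luminescence after 5 min RT; norm. to buffer vs Salinomycin 10uM.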
# MARV entry inh: Marburg virus entry inhibition. Marburg virus pseudotyped entry inhibition, cell reporter. Potency, µM (doses to about 37.8 µM), most hits filed as inhibitors. 300,000 tested, 1.8% active; calls by dose curve; tested in HEK293 cells
# Vaccinia Venus: vaccinia inhibition (Venus reporter). 330,000 tested, 0.46% active. AID 720580. Vaccinia virus Venus reporter expression, fluorescence. Potency, µM (highest dose often 36.5 µM), most hits filed as inhibitors; calls by dose curve; tested in A549 cells; note: nearly all actives have a fitted effect of over 30% in size
# FMDV antiviral: antivirals against foot and mouth disease virus; FMDV antiviral cell-based qHTS; Potency, µM (doses to about 57.9 µM), hits mostly inhibitors; 410,000 tested, 1.2% active; AID 1159524; calls by dose curve; tested in HEK293T cells; note: read-out not given here; nearly all actives have a fitted effect of over 45% in size
# Vaccinia mCherry: inhibitors of vaccinia virus infection (mCherry reporter signal) | Vaccinia virus mCherry reporter infection, fluorescence | Potency, µM (titrated, usually from 36.5 µM), usual class: inhibitors | 310,000 tested, 0.63% active; calls by dose curve; tested in A549 cells; note: nearly all actives have a fitted effect of over 35% in size
# G2M arrest HeLa: HeLa G2/M cell cycle arrest induction | Potency, µM, hits mostly inhibitors | HeLa cell cycle G2/M arrest, Hoechst DNA content imaging | shares compounds with MARV entry inh | AID 2441 | 25 tested, 60% active
# WI-38 cytotox: WI-38 cytotoxicity of perinucleolar compartment inhibitors | WI-38 normal lung fibroblasts, ATPLite luminescence ATP viability, 24 h | 120 tested, under 10 active | shares compounds with MARV entry inh | Potency, µM (highest dose often 46.1 µM), actives largely listed as inhibitors
# PNC inh conf: confirmation of perinucleolar compartment assembly inhibitors; shares compounds with MARV entry inh; PC3M PTB-GFP, PNC prevalence imaging, 16 h; Potency, µM (series often up to 46.1 µM), actives largely listed as inhibitors; 120 tested, 50% active
# PC3M caspase: PC3M caspase 3/7 activation by PNC inhibitor hits; PC3M-GFP caspase 3/7 activation, luminescence, 24 h; activity change, positive = activation, % at 46.1 µM; 120 tested, under 10 active; shares compounds with MARV entry inh; AID 2731
# A number is an active result; – = inactive; ? = inconclusive; · = no result shown; [ ] = dose if it differs, or a comment. Unless noted, calls come from the whole dose curve; as a rule, active = well fitted curve in the direction sought with a large enough effect; inconclusive = small, poorly fitted or top-dose-only effect, or another doubt; inactive = no such curve, though single readings can be large; an effect the other way counts as inactive or inconclusive.
SMILES,LASV entry inh,HCMV inh,MARV entry inh,Vaccinia Venus,FMDV antiviral,Vaccinia mCherry,WI-38 cytotox,PNC inh conf,PC3M caspase,others
COc1ccc(Nc2nccc3[nH]c(-c4cccc(F)c4)cc23)cc1OC,·,–,·,·,·,·,·,·,·,
O=C(C=Cc1cccc([N+](=O)[O-])c1)c1ccccc1,?,·,–,·,·,·,·,·,·,
COc1cc(NC(=O)C2CCN(S(=O)(=O)c3c(C)noc3/C=C/c3ccccc3F)CC2)cc(OC)c1OC,?,–,·,–[7.34 µM],–,–[7.34 µM],·,·,·,
C#CCn1c(S(=O)(=O)Cc2ccc(F)cc2)nc(-c2ccccc2)c1-c1ccccc1,3.66µM,-97.3,0.92µM,·,?,·,–,7.94µM,–,
CCN(CC)C(=O)N1c2ccccc2C=Cc2ccccc21,0.63µM,-81,1.1µM,?,?,·,–,5µM,–,
Cn1c(=O)n(C)c2cc([N+](=O)[O-])c(N3CCN(C(=O)C(C)(C)C)CC3)cc21,?,–,?,–,?,–,·,·,·,
Cc1c(CC(C)(C)C(=O)O)n(Cc2ccc(Cl)cc2)c2ccc(F)cc12,·,·,·,·,–,·,·,·,·,
COc1ccccc1C1NC(c2ccc3c(c2)OCO3)=CC(c2ccccc2O)N1 (configuration not stated),·,·,·,–,·,–,·,·,·,
O=C(c1ccccc1)C(c1ccccc1)c1ccccc1,·,?,·,–,–,–,·,·,·,
CC(=O)O[C@H]1C(=O)[C@@]2(C)C([C@H](OC(=O)c3ccccc3)[C@]3(O)C[C@H](OC(=O)[C@H](O)[C@@H](NC(=O)c4ccccc4)c4ccccc4)C(C)=C1C3(C)C)[C@]1(OC(C)=O)CO[C@@H]1C[C@@H]2O (some centres not stated),?,·,0.25µM,–,–,–,·,·,·,G2M arrest HeLa=0.013
CCN1C(=O)[C@@H]2[C@H]3[C@H](O)[C@H](O)CC(=NO[C@@H]4O[C@H](COC(C)=O)[C@@H](OC(C)=O)[C@H](OC(C)=O)[C@@H]4OC(C)=O)[C@@H]3CC[C@H]2C1=O,·,·,–,·,·,·,·,·,·,
COC1=C[C@@H]2C3=C([C@@H]2C1=O)[C@@H](NC(C)=O)CCc1cc(OC)c(OC)c(OC)c13,·,–,·,–,–,–,·,·,·,
COc1cc(OC)c(/C=C2/C(=O)Nc3ccccc32)c(OC)c1,?,·,0.89µM,·,·,·,·,·,·,G2M arrest HeLa=2
Cc1cnc(NC(=O)COc2cccc3c2OC(C)(C)C3)s1,0.71µM,-88,?,–,–,7.9µM,–,7.9µM,–,
COc1ccccc1NC1=C(N2CCCCC2)C(=O)c2ccccc2C1=O,?,·,?,10µM,10µM,?,–,11µM,?,
CCCC(O)(c1ccc(Cl)cc1)C(CN1CCOCC1)c1ccccc1 (configuration not stated),·,–,·,–,–,–,·,·,·,
COc1cccc(/C=N/NC(=O)c2cc3c(OC)c(OC)ccc3[nH]2)c1OC,?,–,?,–,–,–,–,?,–,
Cc1cccc(/C=C(\c2nc3ccccc3[nH]2)S(=O)(=O)c2ccccc2)c1,?,-98.3,12.6µM,?,8.91µM,?,?,22.4µM,–,
Cc1ccc(NC(=S)NCCc2ccc(S(N)(=O)=O)cc2)cc1C,–,–,–,–,–,–,–,–,–,
